The structures appear in SMILES notation.

The subject of the experiment is Plasmodium falciparum. Nature of the experiment: GSK_TCMDC: Inhibition of Plasmodium falciparum Dd2 in whole red blood cells, using parasite LDH activity as an index of growth. Test compounds present at 2uM. The format is functional.
As to `Cc1ccc2[nH]c(Nc3ccc(Nc4nc5cc(C)ccc5[nH]4)c(C)c3)nc2c1`, the Inhibition (in general, how much of the control response was suppressed) is listed as 94%.

Compound `COc1ccc(NC(=O)Nc2ccc(Nc3nc(C)cc(N(C)C)n3)cc2)cc1` showed an Inhibition of 99%.

In turn, `COc1ccc2nccc([C@@H](O)CN3CCC(NCc4ccc5scnc5c4)CC3)c2c1.O=C(O)C(=O)O` showed an Inhibition of 93%.

In turn, `Cc1cc(C(=O)Nc2ccc3c(c2)CCN3C2CCN(Cc3ccc(F)cc3Cl)C2)no1` (stereo not given) came in with an Inhibition of 96%.

Regarding `CCn1cnc2c(N3CCCCS3(=O)=O)cc(C(=O)N[C@@H](Cc3ccccc3)[C@H](O)CNC3CCOCC3)cc21`, the Inhibition is 87%.

The compound `NCC1CCCN1Cc1cccc(-c2cccc(-c3nc4cc(F)ccc4[nH]3)c2)c1.O=C(O)C(F)(F)F` (stereo not given) registered an Inhibition of 65%.

As for `Clc1ccc(CNC2CCN(CC3CCCCC3)CC2)cc1.O=C(O)C(F)(F)F`, the Inhibition was determined as 15%.

Regarding `CCCCCCCN(CCCCCCC)CCCC(=O)Nc1ccnc2ccc(OC)cc12.O=C(O)C(=O)O`, the Inhibition came to 98%.

For `CCOc1ccccc1CCNC(C)Cc1ccc(C(=O)Nc2ccc(CC(C)NCCc3cccc(Cl)c3)cc2)cc1` (stereo not given), the Inhibition is on record as 59%.

Consider `O=C(NCCCCN1CCC(c2ccc3c(c2O)CCCC3)CC1)c1ccc(-c2ccc(Cl)cc2)cc1`, for which the Inhibition was 72%.

`O=C(O)C(F)(F)F.O=c1[nH]ccc2nc(N[C@@H]3CCNC3)nc(Nc3ccc4c(c3)S(=O)(=O)CC4)c12` gave an Inhibition of 99%.

As to `COc1ccccc1N1CCN(CCCCNC(=O)c2ccc(NC(=O)c3ccc(C(F)(F)F)cc3)cc2)CC1`, the Inhibition is on record as 37%.

Consider `Cc1cc(C(=O)NCc2ccc(-c3c(C)noc3C)cc2)n(-c2ccccc2)n1`, for which the Inhibition came to 90%.

`COc1cccc(CN2CCCN(Cc3cccc(NC(=O)c4ccc(Cl)c(Cl)c4)c3)CC2)c1.O=C(O)C(F)(F)F` gave an Inhibition of 11%.

On to `COc1cc2c(cc1OC)-c1cc(=Nc3c(C)cc(C)cc3C)n(C)c(=O)n1CC2.Cl`, for which the Inhibition was 29%.

With `Cc1cccc2nc(-c3ccc(-c4ccc(NC(=O)Nc5ccc(F)c(F)c5F)cc4)s3)[nH]c12`, the Inhibition is reported as 99%.

`CCc1cn2c3c(cc(C(=O)N[C@@H](Cc4ccccc4)[C@H](O)CNCc4ccccc4)cc13)N(C)S(=O)(=O)CC2.O=CO` registered an Inhibition of 99%.

Compound `CN(Cc1cccc(O)c1)C1CCCN(c2cc(NC(=O)c3ccc(F)cc3)ccn2)C1.O=C(O)C(F)(F)F` (stereo not given) showed an Inhibition of 12%.

As for `COc1ccc(CCN(C)CCCCNC(=O)c2ccc(NC(=O)c3ccc(Cl)cc3)cc2)c(OC)c1`, the Inhibition is on record as 0%.

Turning to `COc1cccc(NC(=O)N2CCOC(CCN3CCC4(CCc5ccccc54)CC3)(c3ccc(Cl)c(Cl)c3)C2)c1` (stereo not given), the Inhibition is on record as 72%.

For `COc1ccc(OCC(=O)Nc2cc(-c3nc4ccccc4[nH]3)ccc2Cl)cc1`, the Inhibition is recorded as 33%.

With `CC(=O)Nc1ncc(C(=O)Nc2cccc(-c3cccc(-c4nc5cc(C(F)(F)F)ccc5[nH]4)c3)c2)s1`, the Inhibition is 99%.

`Cc1ccc(NC(=S)NC2CCN(CCCCCNC(=O)/C=C/c3ccc(Cl)c(Cl)c3)CC2)cc1Cl` yielded an Inhibition of 56%.

With `CN(C)CCN(Cc1ccccc1-c1ccc(CNCCc2ccccc2)cc1)C(=O)c1ccccc1.O=C(O)C(F)(F)F`, the Inhibition was 97%.

In turn, `CN(C)S(=O)(=O)c1ccc(N2CCN(CCC3(c4cccc(F)c4)CCN(C(=O)C(C)(C)C)CC3)CC2)c2nonc12` displayed an Inhibition of 85%.

Consider `COc1cc(-c2cc(-c3ccc(S(C)(=O)=O)cc3)cnc2N)ccc1O`, for which the Inhibition was 97%.

As for `C[C@@H]([C@@H](CCCCc1ccccc1)C(=O)N[C@H](C(=O)Nc1cccnc1)C(C)(C)C)N(O)C=O`, the Inhibition is given as 98%.

In turn, `COc1ccc2ncc(F)c(CCN3C[C@H](CNCc4cc(C#N)c5c(c4)OCCO5)[C@H](O)C3)c2n1.Cl` returned an Inhibition of 64%.

On to `CCOc1c(C)cc(C(F)(F)F)cc1CNCCCNc1cc(=O)c2ccccc2[nH]1.Cl`, for which the Inhibition was 1%.

`O=C(Nc1cccc(-c2cccc(F)c2)c1)C1CCN(Cc2ccc(O)cc2)CC1`: the Inhibition was 2%.

With `CC(C)CNCc1cccc(-c2cccc(CN(CCN(C)C)C(=O)NCCc3ccccc3)c2)c1.O=C(O)C(F)(F)F`, the Inhibition is on record as 83%.

On to `COc1cccc(Nc2nccc(NCC(O)c3cccc(C(F)(F)F)c3)n2)c1` (stereo not given), for which the Inhibition was 27%.

In turn, `O=C(O)C(F)(F)F.O=[N+]([O-])c1cccc(CNC2CCN(Cc3ccc(-c4ccccc4)cc3)CC2)c1` returned an Inhibition of 96%.

Regarding `COc1ccccc1N1CCN(C(C(=O)NCc2ccc3c(c2)OCO3)c2ccc3c(c2)OCCCO3)CC1` (stereo not given), the Inhibition was 13%.

Turning to `COc1ccc(CNCc2ccc(-c3ccc(-c4nc5cccc(C)c5[nH]4)s3)cc2)cc1.O=C(O)C(F)(F)F`, the Inhibition turned out to be 89%.

The record behind these values is ChEMBL document CHEMBL1157539, “Thousands of chemical starting points for antimalarial lead identification” (Nature, 2010).
